Source: PubChem BioAssay AID743047 (Broad Institute, 2013)
Entries with a potency or affinity are not part of this list. Unmarked numbers belong to inactive results. Calls of active or inactive are those of the source. How the calls were made is not given here.

Test: PAX5 cellular inhibition readout – cell-based, plate reader, dry powder samples, selectivity assay for PAX8 inhibitor project, dose response (AID 743047)
Details: cell-based PAX5 selectivity counter-screen; series mostly up to 50 µM

| Compound | outcome | activity change, negative = inhibition |
| --- | --- | --- |
| COc1ccc(S(=O)(=O)Nc2ccc3c(c2)CC(=O)N([C@@H](C)CO)C[C@@H](C)[C@@H](CN(C)Cc2ccc(-c4ccccc4)cc2)O3)cc1 | inactive | – |
| C[C@@H]1CN([C@H](C)CO)C(=O)CCCn2cc(nn2)CO[C@H]1CN(C)C(=O)Nc1ccc(-c2cccs2)cc1 | inactive | – |
| CN(C[C@H]1N[C@@H](CO)[C@@H]1c1ccc(C2=CCCC2)cc1)C(=O)c1cccc(F)c1 | – | 243% [at 8 µM] |
| O=C1/C(=C/c2ccccc2F)SC(=S)N1CC(=O)N1CCCCC1c1cccnc1 (stereo unspecified) | inactive | – |
| C[C@H](CO)N1C[C@H](C)[C@H](CN(C)C(=O)Nc2ccc(-c3cccs3)cc2)OCc2cnnn2CCCC1=O | inactive | – |
| COc1cc(/C=C2\SC(=S)N(CCC(=O)N3CCCCC3)C2=O)cc(OC)c1OC | inactive | – |
| COc1ccc(OC)c2sc(N(CCCN(C)C)C(=O)CCS(=O)(=O)c3ccccc3)nc12 | inactive | – |
| N#C[C@H]1[C@@H](c2ccc(C#Cc3cccc(F)c3)cc2)[C@@H](CO)N1C(=O)C1CCCC1 | inactive | – |
| CN(C)CCCN(C(=O)CCOc1ccccc1)c1nc2c(F)cccc2s1 | inactive | – |
| O=C(CCS(=O)(=O)c1ccccc1)Nc1nc2ccc(F)cc2s1 | inactive | – |
| CN(C[C@H]1N[C@@H](CO)[C@@H]1c1ccc(C2=CCCC2)cc1)C(=O)c1ccc(F)cc1 | – | 225% [at 8 µM] |
| O=C(CCCN1C(=O)/C(=C\c2cccc(Br)c2)SC1=S)Nc1cccnc1 | inactive | – |
| C[C@H](CO)N1C[C@H](C)[C@@H](CN(C)Cc2ccc(-c3ccccc3)cc2)Oc2ccc(NC(=O)C3CC3)cc2CC1=O | inactive | – |
| CC(C)(C)c1nnc(NC(=O)CCS(=O)(=O)c2ccccc2)s1 | inactive | – |
| COc1cccc2sc(N(CCCN(C)C)C(=O)CCS(=O)(=O)c3ccccc3)nc12 | inactive | – |
| CC1(C)CC(=O)c2sc(NC(=O)CCS(=O)(=O)c3ccccc3)nc2C1 | inactive | – |
| O=C(c1cc(-c2cccs2)on1)N1CCN(C(c2ccccc2)c2ccccc2)CC1 | inactive | – |
| O=C(CCCN1C(=O)/C(=C\c2cccc(Br)c2)SC1=S)Nc1ccccn1 | inactive | – |
| COc1ccc(-c2cc(C(F)(F)F)nc(S(=O)(=O)CCCC(=O)Nc3cc(C)on3)n2)cc1OC | inactive | – |
| CC(=O)Nc1ccc(NC(=O)c2nc(S(=O)(=O)Cc3ccccc3)ncc2Cl)cc1 | inactive | – |
| Cc1cc(NC(=O)CCCS(=O)(=O)c2nc(-c3cccs3)cc(C(F)(F)F)n2)no1 | inactive | – |
| Cc1ccc(-c2csc(NC3OC(=O)c4ccccc43)n2)cc1 (stereo unspecified) | inactive | – |
| C[C@H]1CN([C@@H](C)CO)C(=O)CCCn2nncc2CO[C@@H]1CN(C)C(=O)Nc1ccc(-c2cccs2)cc1 | inactive | – |
| N#C[C@H]1N[C@H](CO)[C@@H]1c1ccc(C#Cc2ccccc2F)cc1 | inactive | – |
| Cc1ccc2cccc(NS(=O)(=O)c3ccccc3)c2n1 | inactive | – |
| COCC(=O)N1[C@H](CO)[C@H](c2ccc(-c3cccnc3)cc2)[C@@H]1C#N | inactive | – |
